Results filed as inconclusive are left out. Calls of active or inactive are those of the source. The calls were made as follows, unless noted: active = hit-call score of the fitted dose curve at least 0.9, where 1 is the maximum; inactive = score below 0.9.
Assays:
[1] = ATG_PBREM_CIS: Attagene CIS-FACTORIAL HepG2 Assay for human Phenobarbital-responsive Enhancer Module (PBREM) (AID 2282955); settings: HepG2 PBREM cis-reporter, Attagene multiplexed transcription; actives raise or lower the signal
Outline: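 Endogenous transcription factor activity was read from reporter transcripts in transiently transfected human HepG2 liver cells after 24 h dosing. RT-PCR products were fluorescently labelled, HpaI-cut and sized by capillary electrophoresis; activity fitted bidirectionally against DMSO baseline.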

[2] = molecular target: Paired box protein Pax-6 (Homo sapiens) (UniProt P26367); experiment: ATG_Pax6_CIS: Attagene CIS-FACTORIAL HepG2 Assay for human Paired Box 6 (PAX6) (AID 2282956); settings: HepG2 CIS-FACTORIAL PAX6 reporter transcription, RNA readout; actives raise or lower the signal
Sequence of Paired box protein Pax-6 (Homo sapiens) (P26367 whole entry, looked up): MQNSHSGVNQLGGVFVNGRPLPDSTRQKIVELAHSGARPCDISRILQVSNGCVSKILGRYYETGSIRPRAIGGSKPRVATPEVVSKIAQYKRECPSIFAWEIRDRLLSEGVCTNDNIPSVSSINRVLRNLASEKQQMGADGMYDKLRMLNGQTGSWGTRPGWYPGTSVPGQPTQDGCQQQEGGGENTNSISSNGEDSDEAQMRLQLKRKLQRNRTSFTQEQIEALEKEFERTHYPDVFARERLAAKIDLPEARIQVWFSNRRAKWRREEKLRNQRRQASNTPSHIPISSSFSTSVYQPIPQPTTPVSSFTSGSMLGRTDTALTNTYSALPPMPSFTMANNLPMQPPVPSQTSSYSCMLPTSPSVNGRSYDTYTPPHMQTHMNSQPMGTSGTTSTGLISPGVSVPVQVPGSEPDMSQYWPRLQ
Outline: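 Values derive from bidirectional curve fitting of reporter mRNA signal relative to DMSO. HepG2 cells bearing transfected cis-regulated MRTUs were exposed for 24 h; transcripts were read by RT-PCR and capillary electrophoresis.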

[3] = ATG_PXRE_CIS: Attagene CIS-FACTORIAL HepG2 Assay for human Pregnane X Receptor Element (PXRE) (AID 2282957); settings: HepG2 Attagene CIS-FACTORIAL PXRE reporter, mRNA; actives raise or lower the signal
Outline: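 Read-out: fluorescence of reporter-specific RT-PCR products resolved by capillary electrophoresis, fitted bidirectionally relative to DMSO. Human HepG2 liver cells carried transfected cis-promoter reporter units and were exposed to chemicals for 24 h.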

[4] = ATG_PPRE_CIS: Attagene CIS-FACTORIAL HepG2 Assay for human Peroxisome Proliferator-activated Response Element (PPRE) (AID 2282958); settings: HepG2 PPRE cis-element reporter, Attagene transcription factor profiling; actives raise or lower the signal
Outline: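 Endogenous PPRE-driven transcription is measured in HepG2 cells carrying transfected multi-reporter constructs. Reporter transcripts are quantified by RT-PCR, HpaI digestion and capillary electrophoresis 24 h after dosing. DMSO baseline, bidirectional fit.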

[5] = ATG_RORE_CIS: Attagene CIS-FACTORIAL HepG2 Assay for human RAR-related Orphan Receptor Element (RORE) (AID 2282959); settings: HepG2 Attagene cis-factorial RORE reporter, mRNA; actives raise or lower the signal
Outline: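 RORE reporter transcripts reflecting endogenous factor activity were read after 24 h compound exposure of transfected HepG2 cells, using reverse transcription, PCR, fluorescent labelling and capillary electrophoresis sizing. Gain or loss fitted against DMSO.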

[6] = ATG_Sox_CIS: Attagene CIS-FACTORIAL HepG2 Assay for human SRY-box transcription factor (SOX) (AID 2282960); settings: HepG2 Attagene cis-factorial SOX reporter, mRNA; actives raise or lower the signal
Outline: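 Reporter transcripts, measured by RT-PCR and capillary electrophoresis of labelled fragments, report endogenous SOX transcription factor activity. Transiently transfected human HepG2 cells receive chemical for 24 h; changes in either direction are fitted relative to DMSO.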

[7] = molecular target: Transcription factor Sp1 (Homo sapiens) (UniProt P08047); experiment: ATG_Sp1_CIS: Attagene CIS-FACTORIAL HepG2 Assay for human Specificity Protein 1 (Sp1) (AID 2282961); settings: HepG2 Sp1 cis-reporter transcription, actives raise or lower the signal
Sequence of Transcription factor Sp1 (Homo sapiens) (P08047 whole entry, looked up): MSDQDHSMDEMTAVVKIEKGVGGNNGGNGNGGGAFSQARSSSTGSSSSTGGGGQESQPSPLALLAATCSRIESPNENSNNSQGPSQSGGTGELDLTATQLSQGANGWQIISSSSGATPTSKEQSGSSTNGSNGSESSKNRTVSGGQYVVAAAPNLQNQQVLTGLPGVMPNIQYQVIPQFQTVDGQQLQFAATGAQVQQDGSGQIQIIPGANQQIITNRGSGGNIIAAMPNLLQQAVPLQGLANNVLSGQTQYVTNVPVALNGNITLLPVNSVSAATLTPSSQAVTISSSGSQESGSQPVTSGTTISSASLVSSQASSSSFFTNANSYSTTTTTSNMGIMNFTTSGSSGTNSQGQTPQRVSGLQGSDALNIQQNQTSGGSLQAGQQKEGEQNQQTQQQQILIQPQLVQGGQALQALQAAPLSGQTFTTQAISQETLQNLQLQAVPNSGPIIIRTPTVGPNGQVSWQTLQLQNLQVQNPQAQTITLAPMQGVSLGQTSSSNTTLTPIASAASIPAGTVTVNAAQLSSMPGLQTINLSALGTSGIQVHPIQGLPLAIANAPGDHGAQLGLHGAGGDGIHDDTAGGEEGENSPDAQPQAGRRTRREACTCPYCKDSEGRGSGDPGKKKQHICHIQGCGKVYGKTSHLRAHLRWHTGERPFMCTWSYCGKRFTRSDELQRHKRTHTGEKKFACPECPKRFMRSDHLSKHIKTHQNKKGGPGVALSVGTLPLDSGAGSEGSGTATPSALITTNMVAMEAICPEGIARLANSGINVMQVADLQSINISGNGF
Outline: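 Read-out is reporter transcript level, measured by RT-PCR and fluorescent capillary electrophoresis after 24 h chemical treatment. System: transiently transfected HepG2 cells reporting endogenous transcription factor activity; gain or loss fitted against DMSO baseline.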

[8] = ATG_SREBP_CIS: Attagene CIS-FACTORIAL HepG2 Assay for human Sterol Regulatory Element Binding (SREBP) (AID 2282962); settings: HepG2 Attagene cis-factorial SREBP reporter, mRNA; actives raise or lower the signal
Outline: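 Values derive from bidirectional curve fitting with DMSO as baseline. The underlying measurement is reporter mRNA from cis-element-regulated units in transiently transfected HepG2, quantified by RT-PCR and capillary electrophoresis after 24 h exposure.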

[9] = molecular target: Signal transducer and activator of transcription 3 (Homo sapiens) (UniProt P40763); experiment: ATG_STAT3_CIS: Attagene CIS-FACTORIAL HepG2 Assay for human Signal Transducer and Activator of Transcription 3 (STAT3) (AID 2282963); settings: HepG2, Attagene cis-factorial STAT3 reporter transcription; actives raise or lower the signal
Sequence of Signal transducer and activator of transcription 3 (Homo sapiens) (P40763 whole entry, looked up, the tested form may be a part): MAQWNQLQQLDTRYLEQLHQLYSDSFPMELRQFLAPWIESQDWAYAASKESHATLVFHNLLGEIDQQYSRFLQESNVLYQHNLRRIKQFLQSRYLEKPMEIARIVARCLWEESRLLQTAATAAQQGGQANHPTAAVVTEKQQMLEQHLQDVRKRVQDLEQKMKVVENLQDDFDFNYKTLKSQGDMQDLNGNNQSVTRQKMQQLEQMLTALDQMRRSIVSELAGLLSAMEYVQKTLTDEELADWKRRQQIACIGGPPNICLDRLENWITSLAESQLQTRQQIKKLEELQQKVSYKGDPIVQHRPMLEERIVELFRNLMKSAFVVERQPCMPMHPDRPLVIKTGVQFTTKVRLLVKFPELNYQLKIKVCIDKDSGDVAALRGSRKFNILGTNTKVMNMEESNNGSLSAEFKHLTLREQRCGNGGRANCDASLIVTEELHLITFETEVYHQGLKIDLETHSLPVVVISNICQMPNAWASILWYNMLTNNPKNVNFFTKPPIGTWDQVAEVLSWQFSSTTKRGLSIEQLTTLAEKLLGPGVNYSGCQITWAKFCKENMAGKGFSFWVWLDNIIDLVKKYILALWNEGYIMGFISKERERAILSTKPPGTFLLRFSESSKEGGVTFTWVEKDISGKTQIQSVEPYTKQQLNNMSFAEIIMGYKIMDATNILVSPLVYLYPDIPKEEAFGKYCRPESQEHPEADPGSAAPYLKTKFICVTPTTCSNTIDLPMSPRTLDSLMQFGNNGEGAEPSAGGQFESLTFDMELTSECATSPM
Outline: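 Readout: fluorescent reporter mRNA fragments resolved by capillary electrophoresis. Setup: HepG2 transfected with MRTUs reporting endogenous transcription-factor activity, dosed 24 h. Gain or loss of signal fitted bidirectionally against DMSO control.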

[10] = ATG_TA_CIS: Attagene CIS-FACTORIAL HepG2 Assay for human TA Basal Promoter (AID 2282964); settings: HepG2 Attagene CIS-factorial TA basal promoter reporter; actives raise or lower the signal
Outline: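 Read-out: fluorescent reporter-transcript fragments resolved by capillary electrophoresis after RT-PCR and HpaI digestion. Source: HepG2 cells carrying transiently transfected multi-reporter cis constructs, treated 24 h. Endpoint fitted bidirectionally relative to DMSO.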

[11] = ATG_TCF_b_cat_CIS: Attagene CIS-FACTORIAL HepG2 Assay for human T-Cell-Factor with beta-catenin (TCF/b-cat) (AID 2282965); settings: HepG2 TCF/beta-catenin cis-reporter transcription, actives raise or lower the signal
Outline: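 HepG2 cells transiently transfected with cis-promoter-driven multiplexed reporter units; reporter mRNA measured 24 h after dosing by RT-PCR, FAM labelling, HpaI digestion and capillary electrophoresis. Bidirectional fitting relative to DMSO baseline.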

[12] = ATG_TAL_CIS: Attagene CIS-FACTORIAL HepG2 Assay for human TAL Basal Promoter (AID 2282966); settings: HepG2 Attagene cis-factorial TAL promoter reporter; actives raise or lower the signal;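 also: background control endpoint measuring basal TAL promoter reporter mRNA not a specific factor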
Outline: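 HepG2, transient MRTU transfection, 24 h compound exposure; RNA → oligo(dT) RT → PCR → 6-FAM primer extension → HpaI digest → CE fluorescence. Bidirectional curve fit vs DMSO. Background-control readout.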

[13] = molecular target: Nuclear receptor subfamily 1 group I member 3 (Homo sapiens) (UniProt Q14994); experiment: ATG_CAR_TRANS: Attagene TRANS-FACTORIAL HepG2 Assay for human Constitutive Androstane Receptor (CAR) (AID 2282969; active = hit-call score of the fitted dose curve at least 0.9, where 1 is the maximum;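 also: activators raise reporter mRNA above DMSO so AC50 marks induction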); settings: HepG2 Attagene TRANS-FACTORIAL CAR reporter
Sequence of Nuclear receptor subfamily 1 group I member 3 (Homo sapiens) (Q14994 whole entry, looked up, the tested form may be a part): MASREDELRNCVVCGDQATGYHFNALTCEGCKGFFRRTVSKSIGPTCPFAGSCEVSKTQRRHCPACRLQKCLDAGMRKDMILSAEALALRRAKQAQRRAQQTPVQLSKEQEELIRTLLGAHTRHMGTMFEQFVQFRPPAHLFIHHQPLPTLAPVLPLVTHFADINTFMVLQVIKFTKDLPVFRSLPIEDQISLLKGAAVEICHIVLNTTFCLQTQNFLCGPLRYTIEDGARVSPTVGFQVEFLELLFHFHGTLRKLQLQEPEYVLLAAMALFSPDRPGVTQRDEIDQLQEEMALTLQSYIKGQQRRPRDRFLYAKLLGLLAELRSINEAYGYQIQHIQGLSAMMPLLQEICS
Outline: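 Transiently transfected HepG2, multiplex TRANS reporters (CAR-Gal4 chimera driving GAL4-UAS reporter). 24 h dosing. Readout: reporter transcript by RT-PCR + capillary electrophoresis, fluorescence intensity; positive direction vs DMSO.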

[14] = molecular target: Estrogen receptor (Homo sapiens) (UniProt P03372); experiment: ATG_ERa_TRANS: Attagene TRANS-FACTORIAL HepG2 Assay for human Estrogen Receptor alpha (ERa) (AID 2282970; active = hit-call score of the fitted dose curve at least 0.9, where 1 is the maximum); settings: HepG2 Attagene TRANS ERa GAL4 reporter, mRNA
Sequence of Estrogen receptor (Homo sapiens) (P03372 whole entry, looked up, the tested form may be a part): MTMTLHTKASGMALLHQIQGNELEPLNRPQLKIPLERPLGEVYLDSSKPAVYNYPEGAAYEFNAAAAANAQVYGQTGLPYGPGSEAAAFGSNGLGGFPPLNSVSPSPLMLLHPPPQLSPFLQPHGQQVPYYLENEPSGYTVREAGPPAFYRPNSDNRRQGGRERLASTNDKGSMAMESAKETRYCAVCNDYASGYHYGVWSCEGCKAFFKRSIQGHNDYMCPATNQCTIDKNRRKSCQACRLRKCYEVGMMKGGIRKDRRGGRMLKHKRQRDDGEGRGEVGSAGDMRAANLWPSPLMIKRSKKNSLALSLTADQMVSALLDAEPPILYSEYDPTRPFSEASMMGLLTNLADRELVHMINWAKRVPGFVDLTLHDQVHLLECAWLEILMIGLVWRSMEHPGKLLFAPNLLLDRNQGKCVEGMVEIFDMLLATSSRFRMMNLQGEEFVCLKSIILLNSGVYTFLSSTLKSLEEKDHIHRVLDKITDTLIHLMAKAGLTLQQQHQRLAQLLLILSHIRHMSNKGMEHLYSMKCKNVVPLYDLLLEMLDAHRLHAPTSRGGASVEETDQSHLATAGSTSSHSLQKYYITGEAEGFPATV
Outline: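 Reporter mRNA induction after 24 hours, detected by fluorescent RT-PCR and capillary electrophoresis, gives the read-out. Cells are HepG2 transiently transfected with GAL4-UAS reporter transcription units responding to chimeric NR-Gal4. Activity is taken as gain of signal over DMSO baseline.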

[15] = molecular target: X-box-binding protein 1 (Homo sapiens) (UniProt P17861); experiment: ATG_Xbp1_CIS: Attagene CIS-FACTORIAL HepG2 Assay for human X-box Binding Protein 1 (XBP1) (AID 2282972); settings: HepG2 XBP1 cis-element reporter, Attagene multiplex; actives raise or lower the signal
Sequence of X-box-binding protein 1 (Homo sapiens) (P17861 whole entry, looked up): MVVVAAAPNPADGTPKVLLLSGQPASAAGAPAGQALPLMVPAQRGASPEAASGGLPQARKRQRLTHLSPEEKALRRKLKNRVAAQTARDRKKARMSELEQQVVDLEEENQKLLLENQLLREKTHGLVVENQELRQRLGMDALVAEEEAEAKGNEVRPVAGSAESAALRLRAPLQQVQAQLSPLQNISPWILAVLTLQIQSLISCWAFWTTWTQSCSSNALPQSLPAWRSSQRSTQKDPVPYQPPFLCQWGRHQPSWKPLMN
Outline: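 Human hepatoma HepG2, cis-element reporter system, 24 h treatment; mRNA quantified by RT-PCR/CE fluorescence; fit relative to DMSO.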

[16] = ATG_TGFb_CIS: Attagene CIS-FACTORIAL HepG2 Assay for human Transforming Growth Factor (TGF) (AID 2282967); settings: HepG2 Attagene CIS TGFb reporter, mRNA transcription; actives raise or lower the signal
Outline: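 Transient MRTU transfection of HepG2 (FuGene 6). Dose 24 h. TriZol RNA, oligo(dT) RT, PCR, 6-FAM primer extension, HpaI cut, CE. Bidirectional fit, DMSO = baseline.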

[17] = ATG_VDRE_CIS: Attagene CIS-FACTORIAL HepG2 Assay for human Vitamin D Receptor Element (VDRE) (AID 2282968); settings: HepG2 VDRE cis-reporter transcription, actives raise or lower the signal
Outline: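 Transient MRTU transfection of HepG2, 24 h compound exposure. Readout: reporter transcripts via RT-PCR and capillary electrophoresis, fluorescence. Bidirectional fit vs DMSO.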

[18] = ATG_M_19_TRANS: Attagene TRANS-FACTORIAL HepG2 Assay for M19 Transcription Factor (Internal Marker) (AID 2282974; active = hit-call score of the fitted dose curve at least 0.9, where 1 is the maximum); settings: HepG2 Attagene TRANS-FACTORIAL M19 internal marker reporter
Outline: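 Background-control readout: after 24 h chemical exposure of transfected HepG2 carrying GAL4-driven reporter units, RNA was reverse-transcribed, amplified, fluorescently labeled and sized by capillary electrophoresis; gain-of-signal fit against DMSO.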

[19] = ATG_GAL4_TRANS: Attagene TRANS-FACTORIAL HepG2 Assay for GAL4 (Internal Marker) (AID 2282976; active = hit-call score of the fitted dose curve at least 0.9, where 1 is the maximum); settings: HepG2 Attagene TRANS GAL4 internal marker reporter
Outline: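 RT-PCR/capillary electrophoresis readout of reporter mRNA. HepG2, transient MRTU transfection (GAL4-UAS reporters), 24 h compound exposure. Background-control endpoint, positive direction vs DMSO baseline.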

[20] = molecular target: Steroid hormone receptor ERR1 (Homo sapiens) (UniProt P11474); experiment: ATG_ERRa_TRANS: Attagene TRANS-FACTORIAL HepG2 Assay for human Estrogen-Related Receptor alpha (ERRa) (AID 2282971; active = hit-call score of the fitted dose curve at least 0.9, where 1 is the maximum); settings: HepG2 Attagene TRANS reporter, ERRa transactivation
Sequence of Steroid hormone receptor ERR1 (Homo sapiens) (P11474 whole entry, looked up, the tested form may be a part): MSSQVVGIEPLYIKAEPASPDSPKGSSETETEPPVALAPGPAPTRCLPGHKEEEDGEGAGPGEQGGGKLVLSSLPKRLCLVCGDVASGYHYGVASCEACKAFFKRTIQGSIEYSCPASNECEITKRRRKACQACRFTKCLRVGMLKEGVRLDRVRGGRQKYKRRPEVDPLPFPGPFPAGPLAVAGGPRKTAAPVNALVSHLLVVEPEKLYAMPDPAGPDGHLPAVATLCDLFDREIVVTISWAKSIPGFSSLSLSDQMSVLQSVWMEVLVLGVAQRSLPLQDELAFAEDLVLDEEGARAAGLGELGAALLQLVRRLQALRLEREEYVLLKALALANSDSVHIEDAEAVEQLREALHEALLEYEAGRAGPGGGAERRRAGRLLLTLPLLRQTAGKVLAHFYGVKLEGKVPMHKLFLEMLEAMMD
Outline: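 Transfected HepG2, 24 h dosing, ERRa-Gal4 chimera driving GAL4-UAS reporter. Readout: reporter mRNA via RT-PCR plus capillary electrophoresis (fluorescence). Positive direction vs DMSO control.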

Measured: AC50

O=C1CCCCCCCCCCC1
active: [1] 22.2 µM | [3] 8.96 µM | [14] 21.2 µM
not listed: [16] | [17] | [18] | [19] | [20]
inactive: all other assays above

Nc1ncnc2nc[nH]c12
not listed: [13] | [14] | [20]
inactive: all other assays above

CCC(=O)C1CC(C(C)C)CC=C1C (stereo not given)
active: [3] 4.33 µM
not listed: [10] | [13] | [14] | [17] | [18] | [19]
inactive: all other assays above

CC(=O)OC1CCCCC1C(C)(C)C (stereo not given)
not listed: [16] | [18] | [20]
inactive: all other assays above

COc1cc(O)c(C(=O)c2ccccc2)cc1S(=O)(=O)O
not listed: [20]
inactive: all other assays above

COC(=O)C=Cc1ccccc1
not listed: [10] | [18] | [20]
inactive: all other assays above

CCc1occc(=O)c1O
active: [3] 28.4 µM
not listed: [13] | [17] | [18] | [20]
inactive: all other assays above

— PubChem BioAssay (EPA / NIEHS)
